Data from PubChem BioAssay (NCATS).
Records with an inconclusive call do not appear. Calls of active or inactive are those of the source. The call rests on the fitted dose curve; in most records, active means well fitted curve in the direction sought with a large enough effect; inconclusive means small, poorly fitted or top-dose-only effect, or another doubt; inactive means no such curve, though single readings can be large; an effect the other way counts as inactive or inconclusive.

Experiments:
[1] = target: Rap guanine nucleotide exchange factor 3 (Homo sapiens) (UniProt O95398); assay: Confirmatory qHTS for agonist of cAMP-regulated guanine nucleotide exchange factor 3 (EPAC1) (AID 1645881);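 further: EPAC1 catalysed release of BODIPY-GDP from Rap1B seen as fluorescence loss; 100% = effect of cAMP agonist control; nearly all actives have a fitted effect of over 75% in size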
Rap guanine nucleotide exchange factor 3 (Homo sapiens), sequence (O95398 whole entry, looked up): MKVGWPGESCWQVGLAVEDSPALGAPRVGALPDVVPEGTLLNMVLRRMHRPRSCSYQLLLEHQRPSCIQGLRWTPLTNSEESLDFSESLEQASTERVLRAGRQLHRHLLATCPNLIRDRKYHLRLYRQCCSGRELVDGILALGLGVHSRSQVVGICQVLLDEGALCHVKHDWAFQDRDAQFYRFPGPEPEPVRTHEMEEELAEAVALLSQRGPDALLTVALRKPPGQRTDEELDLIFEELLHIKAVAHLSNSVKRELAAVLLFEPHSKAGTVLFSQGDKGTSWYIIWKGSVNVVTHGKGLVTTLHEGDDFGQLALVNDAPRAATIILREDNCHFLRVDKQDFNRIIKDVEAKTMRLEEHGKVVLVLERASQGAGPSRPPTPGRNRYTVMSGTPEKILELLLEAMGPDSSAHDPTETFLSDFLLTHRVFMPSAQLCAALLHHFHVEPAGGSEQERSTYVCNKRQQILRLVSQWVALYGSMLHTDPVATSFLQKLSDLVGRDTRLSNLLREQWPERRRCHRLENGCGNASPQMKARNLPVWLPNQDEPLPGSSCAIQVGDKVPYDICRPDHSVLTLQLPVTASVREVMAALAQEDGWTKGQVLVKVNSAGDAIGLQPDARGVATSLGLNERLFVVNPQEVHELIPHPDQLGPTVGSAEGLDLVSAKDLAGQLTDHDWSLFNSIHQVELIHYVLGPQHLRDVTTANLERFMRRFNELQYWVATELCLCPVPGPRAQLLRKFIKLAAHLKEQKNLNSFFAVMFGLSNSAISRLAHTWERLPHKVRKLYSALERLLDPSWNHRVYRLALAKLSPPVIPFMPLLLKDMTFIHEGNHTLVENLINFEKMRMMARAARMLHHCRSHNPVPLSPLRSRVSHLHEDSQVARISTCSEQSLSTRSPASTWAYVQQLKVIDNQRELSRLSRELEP

[2] = target: Rap guanine nucleotide exchange factor 4 (Homo sapiens) (UniProt Q8WZA2); assay: Confirmatory qHTS for agonist of cAMP-regulated guanine nucleotide exchange factor 4 (EPAC2) (AID 1645884);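 further: nucleotide exchange releases bodipy-GDP from Rap1 and this lowers its fluorescence; on the % scale 0 is the no-effect control and ±100 the full control effect; nearly all actives have a fitted effect of over 65% in size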
Rap guanine nucleotide exchange factor 4 (Homo sapiens), sequence (Q8WZA2 whole entry, looked up): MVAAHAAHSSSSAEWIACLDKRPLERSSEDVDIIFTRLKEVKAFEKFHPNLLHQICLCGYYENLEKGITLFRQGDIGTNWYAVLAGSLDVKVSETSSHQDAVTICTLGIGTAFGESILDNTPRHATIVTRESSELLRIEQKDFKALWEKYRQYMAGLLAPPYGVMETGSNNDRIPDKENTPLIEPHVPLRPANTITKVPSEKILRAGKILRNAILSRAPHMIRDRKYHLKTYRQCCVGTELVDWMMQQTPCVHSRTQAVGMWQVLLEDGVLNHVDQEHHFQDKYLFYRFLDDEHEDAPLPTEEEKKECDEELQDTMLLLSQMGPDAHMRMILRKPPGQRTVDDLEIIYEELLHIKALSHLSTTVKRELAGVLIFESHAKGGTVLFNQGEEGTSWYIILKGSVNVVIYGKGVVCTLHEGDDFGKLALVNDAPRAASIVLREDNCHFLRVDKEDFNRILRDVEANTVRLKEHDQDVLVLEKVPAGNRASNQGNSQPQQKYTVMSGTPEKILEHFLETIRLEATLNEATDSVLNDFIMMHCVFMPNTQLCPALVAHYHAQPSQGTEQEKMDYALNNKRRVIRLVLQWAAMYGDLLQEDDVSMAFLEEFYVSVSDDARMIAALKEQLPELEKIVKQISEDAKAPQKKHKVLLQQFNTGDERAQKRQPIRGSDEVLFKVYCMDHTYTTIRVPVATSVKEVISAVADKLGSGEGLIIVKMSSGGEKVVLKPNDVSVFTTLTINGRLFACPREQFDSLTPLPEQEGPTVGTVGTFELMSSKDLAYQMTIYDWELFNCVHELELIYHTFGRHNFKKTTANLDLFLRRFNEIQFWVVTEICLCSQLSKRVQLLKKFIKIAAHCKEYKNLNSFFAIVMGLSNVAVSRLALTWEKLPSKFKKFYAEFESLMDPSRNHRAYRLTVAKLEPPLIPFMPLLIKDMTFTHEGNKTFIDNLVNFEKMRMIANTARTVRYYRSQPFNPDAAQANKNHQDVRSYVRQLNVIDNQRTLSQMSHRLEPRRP

[3] = target: Rap guanine nucleotide exchange factor 4 (Homo sapiens) (UniProt Q8WZA2); assay: Confirmatory qHTS for antagonist of cAMP-regulated guanine nucleotide exchange factor 4 (EPAC2) (AID 1645885); further: nearly all actives have a fitted effect of over 25% in size; further: potency means the concentration at half of the fitted maximal effect; on activity change, negative = inhibition: on the % scale 0 is the no-effect control and ±100 the full control effect
[4] = target: Rap guanine nucleotide exchange factor 3 (Homo sapiens) (UniProt O95398); assay: Counterscreen qHTS for antagonist of cAMP-regulated guanine nucleotide exchange factor 3 (EPAC1) (AID 1645888);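 further: fluorescence loss as bound BODIPY-GDP is released from Rap1B; % of control where 0% means no effect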
Summary of the method: (§1)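 Rap1B–BODIPY-GDP (250 nM) with 50 uM GDP; compounds pin-transferred to 9.74 nM–152 uM final (activator) or from 7.32 nM upwards (inhibitor). Fluorescence Ex/Em 480/540 nm read at 5 and 30 min, then after adding cAMP or buffer, at room temperature.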

[5] = target: Rap guanine nucleotide exchange factor 3 (Homo sapiens) (UniProt O95398); assay: Counterscreen qHTS for agonist of cAMP-regulated guanine nucleotide exchange factor 3 (EPAC1) (AID 1645889); further: % of control where 0% means no effect; nearly all actives have a fitted effect of over 40% in size
Summary of the method: as §1

Cc1ccc(S(=O)(=O)N2[C@@H](c3ccc(C(C)(C)C)cc3)C(C(=O)O)=CC[C@H]2c2cccs2)cc1
inactive: Potency [1] | Potency [2] | Potency [3] | Potency [4] | Potency [5]

CCOC(=O)c1c(C)oc2nc(C)nc(N(CC(C)C)CC(C)C)c12
inactive: Potency [1] | Potency [2] | Potency [3] | Potency [4] | Potency [5]

COC(=O)c1ccc(-c2ccc(/C=N/N3C(=O)C4C5C=CC(C6CC56)C4C3=O)o2)cc1 (stereo not given)
inactive: Potency [1] | activation [2] 1.41% [at 17.1 µM, percent relative to cAMP agonist control] | Potency [3] | activity change, negative = inhibition [4] -3.98% [at 30.8 µM] | activation [5] 7.8% [at 30.8 µM]

Cc1cccc(CN2C(=O)c3ccccc3Sc3ccc(C(=O)N4CCCC4)cc32)c1
inactive: Potency [1] | Potency [2] | Potency [3] | Potency [4] | Potency [5]

CCOC(=O)C1=C(N)Oc2cc(O)ccc2C1c1ccccc1 (stereo not given)
inactive: Potency [1] | activation [2] -4.25% [at 17.1 µM, percent relative to cAMP agonist control] | Potency [3] | activity change, negative = inhibition [4] -7.53% [at 30.8 µM] | activation [5] 10.8% [at 30.8 µM]

Cc1ccc(S(=O)(=O)Nc2ccc3cc([N+](=O)[O-])ccc3c2[N+](=O)[O-])cc1
inactive: Potency [1] | Potency [2] | Potency [3] | Potency [4] | Potency [5]

N#Cc1c(-c2ccccc2)c(C#N)c2nc3ccccc3n2c1N
inactive: Potency [1] | Potency [2] | Potency [4] | Potency [5]
active: Potency [3] 84.9 µM

CC1(Cc2cc(Cl)ccc2C(F)(F)F)C(=O)Nc2cc(F)ccc21 (stereo not given)
inactive: Potency [1] | activation [2] 5.2% [at 17.1 µM, percent relative to cAMP agonist control] | Potency [3] | activity change, negative = inhibition [4] -15.8% [at 30.8 µM] | activation [5] 12.6% [at 30.8 µM]

CCOP(=O)(OCC)C(Cc1ccccc1)N=C(c1ccccc1)c1ccccc1 (stereo not given)
inactive: Potency [1] | activation [2] 2.26% [at 17.1 µM, percent relative to cAMP agonist control] | Potency [3] | activity change, negative = inhibition [4] 3.36% [at 30.8 µM] | activation [5] 12.6% [at 30.8 µM]

COc1cc(OC)cc(-c2cc3ccc(OC)cc3cn2)c1
active: Potency [3] 30.1 µM
inactive: Potency [1] | Potency [2] | Potency [4] | Potency [5]

N#Cc1c(SCC(=O)Nc2cccc(C(F)(F)F)c2)sc2c(O)cc(=O)[nH]c12
inactive: Potency [1] | activation [2] 0% [at 17.1 µM, percent relative to cAMP agonist control] | Potency [3] | activity change, negative = inhibition [4] -10.8% [at 30.8 µM] | activation [5] 17.2% [at 30.8 µM]

C[C@H](c1ccccc1)N1C[C@H](COCc2ccccc2)Oc2cc(N3CC[C@@H](O)C3)ccc2S1(=O)=O
inactive: Potency [1] | activation [2] 10.3% [at 17.1 µM, percent relative to cAMP agonist control] | Potency [3] | activity change, negative = inhibition [4] -15.5% [at 30.8 µM] | activation [5] 20% [at 30.8 µM]

COc1ccccc1/C=C1\SC(=S)N(CCC(=O)Nc2ccc(C(=O)O)c(O)c2)C1=O
inactive: Potency [1] | activation [2] 4.12% [at 17.1 µM, percent relative to cAMP agonist control] | Potency [3] | activity change, negative = inhibition [4] -13.3% [at 30.8 µM] | activation [5] 10.4% [at 30.8 µM]

CCCN1C(=O)c2ccccc2NC1c1ccc(Cl)c(Cl)c1 (stereo not given)
inactive: Potency [1] | activation [2] 5.07% [at 17.1 µM, percent relative to cAMP agonist control] | Potency [3] | activity change, negative = inhibition [4] -17% [at 30.8 µM] | activation [5] 12.5% [at 30.8 µM]

CCOP(=O)(OCC)C(Cc1ccc(OC)c(OC)c1)N=C(c1ccccc1)c1ccccc1 (stereo not given)
inactive: Potency [1] | activation [2] 4.61% [at 17.1 µM, percent relative to cAMP agonist control] | Potency [3] | activity change, negative = inhibition [4] -11.3% [at 30.8 µM] | activation [5] 17.1% [at 30.8 µM]

O=C(O)C(Cc1c[nH]c2ccccc12)NS(=O)(=O)c1ccc(Cl)c(C(F)(F)F)c1 (stereo not given)
inactive: Potency [1] | activation [2] -2.68% [at 17.1 µM, percent relative to cAMP agonist control] | Potency [3] | activity change, negative = inhibition [4] -4.37% [at 30.8 µM] | activation [5] 21.8% [at 30.8 µM]

O=C(O)C(Cc1c[nH]c2ccccc12)NS(=O)(=O)c1ccc2ccccc2c1 (stereo not given)
inactive: Potency [1] | Potency [2] | Potency [3] | Potency [4] | Potency [5]

COc1cccc(OCc2nc3ccccc3n2Cc2ccccc2)c1
inactive: Potency [1] | Potency [2] | Potency [3] | Potency [4] | Potency [5]

CC(=O)Nc1ccc(NC(=O)CNC(=O)COc2ccccc2)cc1
inactive: Potency [1] | activation [2] 14.1% [at 17.1 µM, percent relative to cAMP agonist control] | Potency [3] | activity change, negative = inhibition [4] 1.2% [at 30.8 µM] | activation [5] -0.338% [at 30.8 µM]

Cc1ccc(S(=O)(=O)NC(=O)c2ccc(-c3ccc(C)c4ccccc34)o2)cc1
inactive: Potency [1] | Potency [2] | Potency [3] | Potency [4] | Potency [5]

O=C(O)COc1ccc(/C=N/NC(=O)c2ccc(-c3csc(Nc4ccc(Cl)cc4)n3)cc2)cc1
inactive: Potency [1] | Potency [2] | Potency [3] | Potency [4] | Potency [5]

CC(/C=C1\SC(=S)N(CCC(=O)Nc2cccc(C(=O)O)c2)C1=O)=C\c1ccccc1
inactive: Potency [1] | activation [2] 9.03% [at 17.1 µM, percent relative to cAMP agonist control] | Potency [3] | activity change, negative = inhibition [4] 19.7% [at 30.8 µM] | activation [5] 16.2% [at 30.8 µM]

COC1=C(Nc2ccc(O)cc2)C(=O)c2ccccc2C1=O
inactive: Potency [1] | activation [2] 5% [at 17.1 µM, percent relative to cAMP agonist control] | Potency [3] | activity change, negative = inhibition [4] 4.79% [at 30.8 µM] | activation [5] 25.2% [at 30.8 µM]

CCOC(=O)N(C)c1c(CC)nc2c(OCc3ccc(C(F)(F)F)cc3)cccn12
inactive: Potency [1] | Potency [2] | Potency [3] | Potency [4] | Potency [5]

O=c1ccc(-c2ccccc2)nn1Cc1ccc(F)cc1Cl
inactive: Potency [1] | Potency [2] | Potency [3] | Potency [4] | Potency [5]

C=CCc1ccccc1OCCSc1nc(-c2ccccc2F)nc2cc(=O)[nH]n12
inactive: Potency [1] | Potency [2] | Potency [3] | Potency [4] | Potency [5]

CCCCOc1c(Br)cc(/C=N/O)cc1OCC
inactive: Potency [1] | activation [2] 6.54% [at 17.1 µM, percent relative to cAMP agonist control] | Potency [3] | activity change, negative = inhibition [4] -12% [at 30.8 µM] | activation [5] 5.43% [at 30.8 µM]

COc1cccc(C(=O)Nc2nnc(S(=O)(=O)Nc3cccc(C)c3)s2)c1
inactive: Potency [1] | Potency [2] | Potency [3] | Potency [4] | Potency [5]

O=c1c2ccccc2c(C=Nc2ccc(O)cc2)c(O)n1Cc1ccccc1
inactive: Potency [1] | activation [2] 1.98% [at 17.1 µM, percent relative to cAMP agonist control] | Potency [3] | activity change, negative = inhibition [4] -7.68% [at 30.8 µM] | activation [5] 1.81% [at 30.8 µM]

COc1cc2c(c(OC)c1OC)-c1c(cc(OC)c(OC)c1OC)C[C@H](C)[C@H](C)C2
inactive: Potency [1] | activation [2] 7.13% [at 17.1 µM, percent relative to cAMP agonist control] | Potency [3] | activity change, negative = inhibition [4] -11.3% [at 30.8 µM] | activation [5] 23.6% [at 30.8 µM]

Cc1ccccc1NC(=O)CN1C(=O)N/C(=C\c2ccccc2OCc2ccc(C(=O)O)cc2)C1=O
inactive: Potency [1] | Potency [2] | Potency [4] | Potency [5]
active: Potency [3] 53.6 µM

Cc1c(C(=O)OCC(C)C)[nH]c2c1C(=O)CC(c1ccco1)C2 (stereo not given)
inactive: Potency [1] | Potency [2] | Potency [3] | Potency [4] | Potency [5]

CCCCNC(=O)COC(=O)c1c2c(nc3ccccc13)CCC2
inactive: Potency [1] | Potency [2] | Potency [3] | Potency [4] | Potency [5]

CN(CC(=O)Nc1cccc(F)c1)C(=O)c1cccc(-n2cccc2)c1
inactive: Potency [1] | activation [2] 6.22% [at 17.1 µM, percent relative to cAMP agonist control] | Potency [3] | activity change, negative = inhibition [4] -8.31% [at 30.8 µM] | activation [5] 14.1% [at 30.8 µM]

Cc1ccc(-c2nn(-c3ccccc3)cc2C=C2SC(=S)N(CCS(=O)(=O)O)C2=O)cc1
inactive: Potency [1] | activation [2] 6.87% [at 17.1 µM, percent relative to cAMP agonist control] | Potency [3] | activity change, negative = inhibition [4] -16.5% [at 30.8 µM] | activation [5] 28% [at 30.8 µM]

COc1ccccc1N1CCN(CC(O)COc2ccc(C)cc2C(C)(C)C)CC1 (stereo not given)
inactive: Potency [1] | Potency [2] | Potency [3] | Potency [4] | Potency [5]

CCOC(=O)c1ccc2c(c1)C1C=CCC1C(C(=O)OCC)N2 (stereo not given)
inactive: Potency [1] | activation [2] 4.17% [at 17.1 µM, percent relative to cAMP agonist control] | Potency [3] | activity change, negative = inhibition [4] -1.12% [at 30.8 µM] | activation [5] 32.7% [at 30.8 µM]

Cc1cccc(NC(=O)COC(=O)c2c(-c3ccccc3)noc2C)c1
inactive: Potency [1] | activation [2] 4.55% [at 17.1 µM, percent relative to cAMP agonist control] | Potency [3] | activity change, negative = inhibition [4] -6.85% [at 30.8 µM] | activation [5] 24.2% [at 30.8 µM]

Cc1cc(-c2ccc(C(C)C)c(S(=O)(=O)N3CCC(C)CC3)c2)on1
inactive: Potency [1] | activation [2] 8.04% [at 17.1 µM, percent relative to cAMP agonist control] | Potency [3] | activity change, negative = inhibition [4] -17.5% [at 30.8 µM] | activation [5] 0.648% [at 30.8 µM]
